HPGD inh = qHTS Assay for Inhibitors of HPGD (15-Hydroxyprostaglandin Dehydrogenase); 15-hydroxyprostaglandin dehydrogenase [NAD(+)] (Homo sapiens), P15428; purified HPGD, NADH fluorescence kinetic, PGE2 substrate; Potency, µM, inactives show at the highest dose activity change, negative = inhibition, hits mostly inhibitors; hit rate 4.3% among 150,000; also: potency is read from the fitted curve at half-maximal effect
Target sequence (P15428 whole entry, looked up): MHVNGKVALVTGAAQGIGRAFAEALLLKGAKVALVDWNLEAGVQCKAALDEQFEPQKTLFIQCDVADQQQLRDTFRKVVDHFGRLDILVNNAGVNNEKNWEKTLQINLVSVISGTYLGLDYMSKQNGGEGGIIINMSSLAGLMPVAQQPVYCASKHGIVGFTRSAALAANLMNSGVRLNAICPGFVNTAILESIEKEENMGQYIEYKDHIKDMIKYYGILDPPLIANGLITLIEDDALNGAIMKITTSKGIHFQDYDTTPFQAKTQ
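NADH formation kinetics: reaction with 30 uM PGE2 and 1 mM NAD+ (final), 20 nM enzyme, Tris-HCl pH 8 with Tween 20, after 15 min compound preincubation at room temperature. Fluorescence change, last versus first of five reads.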
KinaseGlo FLuc = Counterscreen for Luciferase (Kinase-Glo TM) Inhibition; Kinase-Glo luciferase, ATP luminescence, 8 min; AID 1379, 2008; hit rate 0.28% among 200,000; Luciferin 4-monooxygenase (Photuris pensylvanica), Q27757; Potency, µM (highest dose often 38.3 µM), inactives show top-dose activity change, negative = inhibition, most hits filed as inhibitors; active = well fitted inhibition curve with a large enough effect; inconclusive = small, poorly fitted or top-dose-only effect; also: potency is read from the fitted curve at half-maximal effect; nearly all actives have a fitted effect of over 60% in size
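Compounds were added to a substrate mix at pH 7.2 (50 mM imidazole, 10 uM ATP, within the enzyme's linear range), followed by Kinase-Glo detection reagent; luminescence was measured after 8 minutes at ambient temperature.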
ALDH1A1 inh = qHTS Assay for Inhibitors of Aldehyde Dehydrogenase 1 (ALDH1A1). Purified ALDH1A1, NADH fluorescence, propionaldehyde substrate. Potency, µM (doses to about 75.3 µM), for inactives: at the highest dose activity, negative = inhibition, actives largely listed as inhibitors. hit rate 7.3% among 220,000. AID 1030, 2008;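 also: potency is read from the fitted curve at half-maximal effect; plate controls were no enzyme wells and a reference inhibitor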
Target sequence (P00352 whole entry, looked up): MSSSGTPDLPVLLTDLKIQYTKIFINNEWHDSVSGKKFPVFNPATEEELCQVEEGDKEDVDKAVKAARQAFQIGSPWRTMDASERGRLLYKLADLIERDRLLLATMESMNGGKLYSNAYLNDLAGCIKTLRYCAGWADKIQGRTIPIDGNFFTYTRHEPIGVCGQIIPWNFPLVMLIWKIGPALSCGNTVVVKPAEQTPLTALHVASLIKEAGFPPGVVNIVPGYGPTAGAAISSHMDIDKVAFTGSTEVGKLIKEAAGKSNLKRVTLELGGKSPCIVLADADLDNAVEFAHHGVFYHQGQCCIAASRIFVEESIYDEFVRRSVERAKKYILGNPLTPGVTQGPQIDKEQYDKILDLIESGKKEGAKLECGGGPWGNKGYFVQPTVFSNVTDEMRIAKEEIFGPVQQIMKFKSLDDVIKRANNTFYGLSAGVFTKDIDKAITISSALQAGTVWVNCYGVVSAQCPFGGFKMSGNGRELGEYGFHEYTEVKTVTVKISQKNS
PNC assembly inh = High Content Assay for Compounds that inhibit the Assembly of the Perinucleolar Compartment | PC3M PTB-GFP, PNC prevalence imaging, 16 h; active compounds read low | activity change (PNC), negative = inhibition, % at 10 µM | hit rate 3.1% among 140,000 | AID 2417, 2010;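 active = readout at or below -70, meaning at least 70% loss of cells showing the perinucleolar compartment, a nuclear body marking cancer cells; inconclusive = readout between -30 and a set limit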;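 also: plate controls were DMSO wells for no effect and camptothecin positive control wells for full effect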
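Compounds are pinned in duplicate onto adhered PC3M cells stably expressing GFP-tagged PTB and incubated 16 h at 37 C. Cells are then fixed, nuclei stained with Hoechst, and PNC-positive cells counted.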
LMNA splice mod = qHTS Assay for Modulators of Lamin A Splicing. HeLa LMNA splicing GFP/RFP minigene ratio, 48 h. Potency, µM (series often up to 46.1 µM), for the others: at the highest dose ratio change, negative = inhibition, hits mostly inhibitors. hit rate 0.01% among 200,000. AID 1487, 2009; active = well fitted inhibition curve with a large enough effect in the signal ratio, with a control signal flat, not every such curve was filed as active; inconclusive = small, poorly fitted or top-dose-only effect, or effect the other way, or a change in a side signal; the % refers to the signal ratio; also: potency is read from the fitted curve at half-maximal effect
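S3 HeLa cells stably expressing lamin A-EGFP splicing minigene plus DsRed2, 600 cells/well, 48 h compound exposure at 37C. Laser-scanning cytometry; analysed as GFP (500-530 nm)/RFP (575-640 nm) total intensity ratio; 0.5% DMSO vehicle.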
An asterisk follows results filed as active; ? = inconclusive; / = no result shown; [ ] = dose if it differs, or a comment. Sampled rows, rich in hits. Any-hit rate of the full collection: about 10%. Unless noted, calls follow the shape of the dose curve; as a rule, active = well fitted inhibition curve with a large enough effect (not every such curve was filed as active); inconclusive = small, poorly fitted or top-dose-only effect, or another doubt; inactive = no such curve, though single readings can be large or run the other way. Unless noted, % is scaled to controls: 0 for no effect and ±100 for the full control effect.

SMILES	HPGD inh	KinaseGlo FLuc	ALDH1A1 inh	PNC assembly inh	LMNA splice mod
C=CCNC(=O)c1ccc(-c2nc(-c3ccc(Cl)c(Cl)c3)cs2)cc1	-23.4%	3.4%	0.3%	56.9	?
CCOC(=O)CCN1C(=O)[C@H]2[C@H]3[C@H](O)[C@H](O)C/C(=N/OCC(C)C)[C@H]3CC[C@@H]2C1=O	/	/	4.4%[13.5 µM]	/	/
CCCC(C(=O)OCC)P(=O)(c1ccccc1)c1ccccc1 (stereo not given)	-2.1%	11.5%	12.4%	5.3	-0.2%
COc1ccc(-n2ncc3c(SCC(=O)N4CCN(c5ccccc5OC)CC4)ncnc32)cc1	-20.5%	-0.6%	?	-118.9*	4.6%
Cc1c(Cl)c(=O)oc2cc(OCC(=O)NCc3cccs3)ccc12	?	0.6%	?	-108.4*	?
COC(=O)C[C@H](NC(=O)[C@H](C)NC(=O)[C@@H](NC(=O)OCc1ccccc1)C(C)C)C(=O)CF	/	/	10.1%	/	/
CC(C)(C)CNCCO	-1.5%	-0.7%[7.66 µM]	10.6%[13.5 µM]	/	/
O=C(c1ccccc1)N1CCCc2ccccc21	-15.1%	1.3%	-7.1%	18.1	-9.2%
CCCC1CC(C(=O)N[C@H](C(C)O)C2OC(SC)[C@@H](O)C(O)C2O)N(C)C1 (stereo not given in full)	-7.7%	-4.6%	-10.9%	/	/
Cc1ccc(/C=N/n2c(C3CCCCC3)n[nH]c2=S)s1	11.2µM*	4.5%	-3.4%	6.8	-9.2%
Cc1oc(-c2ccccc2)nc1Cn1c(=O)cc(-c2ccccc2)c2c(C)nn(C)c21	/	/	/	/	-19.4%[46 µM]
Nc1nnc(SCC(=O)Nc2cc(C(F)(F)F)ccc2N2CCOCC2)s1	-17.4%	-0.5%	-1.8%	10.1	-4.1%
CCNc1nc(Oc2ccc(=O)[nH]n2)nc(N2CCOCC2)n1	1.6%	2.5%	7.2%	?	5.1%
Cc1ccc(C)c(NC2=CC(=O)CC(C)(C)C2)c1C#N	-11.0%	-3.3%	12.6µM*	-9.3	?
COc1ccc(CCNC(=O)CSc2nc3[nH]ncc3c(=O)n2-c2ccccc2Br)cc1OC	/	0.0%	22.4µM*	/	1.5%[9.22 µM]
O=C(CSc1nnc(COc2ccccc2F)n1-c1ccccc1)NCc1ccco1	20µM*	-3.0%	-9.3%	?	-0.5%
CC1(C)CC(=O)c2sc(NC(=O)c3ccc4ncsc4c3)nc2C1	?	-0.1%	3.55µM*	-19.1	-6.9%
CCOC(=O)c1scc(-c2ccc(C)cc2)c1S(=O)(=O)Nc1cccc(CC)c1	/	/	/	/	-11.9%[46 µM]
CC(=O)Nc1ccc(NC(=O)c2ccc(C3SCC(=O)N3CCc3ccccc3)cc2)cc1 (stereo not given)	-16.8%	0.0%	25.1µM*	-26.3	?
Cc1ccc(-n2nc(C)c(Sc3ccccc3[N+](=O)[O-])c2N)cc1	?	0.8%	10µM*	-14.7	?
COc1cccc(C2=NOC(C(=O)Nc3cccc(C(C)=O)c3)C2)c1 (stereo not given)	-22.3%	-3.7%	3.98µM*	41.9	22.4%
Fc1ccc(COc2ccccc2C(=S)N2CCCC2)cc1	8.91µM*	2.0%	7.94µM*	-10.8	?
O=[N+]([O-])c1cccc(Nc2nc(Cl)nc(Cl)n2)c1	/	0.2%	-2.0%	/	8.4%[46 µM]
Cc1ccccc1-c1cc(N2CCNCC2)ncn1	/	/	0.0%	/	-9.0%
CCC1Oc2ccccc2N(CC(=O)NCc2ccco2)C1=O (stereo not given)	/	-5.3%	-9.1%	/	-7.6%[46 µM]
SMILES	HPGD inh	KinaseGlo FLuc	ALDH1A1 inh	PNC assembly inh	LMNA splice mod
O=C(COc1ccccc1)N1CCN(c2ccc([N+](=O)[O-])c(N3CCCCC3)c2)CC1	-15.1%	-1.9%	10µM*	22.4	6.2%
CC1CCCN(C(=O)C(C)Sc2nc(-c3ccccc3)cc(C(F)(F)F)n2)C1 (stereo not given)	15.8µM*	0.7%	-11.8%	?	?
CC(c1ccccc1)n1c(Cn2ncc3ccccc3c2=O)n[nH]c1=S (stereo not given)	/	-2.2%	-11.0%	/	/
CCn1c(SCC(=O)Nc2nnc(C)s2)nc2c(c1=O)SC(C)C2 (stereo not given)	-13.4%	-0.6%	4.3%	?	-5.3%
CC1CCc2c(sc3nc(CN4CCOCC4)nc(NS(=O)(=O)c4cccc([N+](=O)[O-])c4)c23)C1 (stereo not given)	-10.8%	-0.2%	4.47µM*	-13.2	-8.2%
COc1ccc(CNC(=O)c2oc3c(c2C)-c2nn(Cc4ccccc4Cl)cc2CC3)cc1	/	/	/	/	6.2%[46 µM]
CC(Oc1ccccc1)C(=O)Nc1cccc(F)c1 (stereo not given)	-4.3%	-1.1%	-3.4%	33.1	1.4%
CCOC(=O)C1CCN(C(c2ccc(C)cc2)c2sc3nc(-c4ccco4)nn3c2O)CC1 (stereo not given)	/	/	/	/	3.1%[46 µM]
O=C(/C=C\c1ccco1)c1ccc(NC(=O)c2ccco2)cc1	/	-6.4%	?	/	?
O=c1c2ccccc2c(C=NCCCN2CCOCC2)c(O)n1Cc1ccccc1	-27.5%	-8.2%	14.1µM*	-21.3	?
O=C(CSc1nc2ccccc2s1)NC1CCCc2ccccc21 (stereo not given)	11.2µM*	2.8%	?	?	?
CN(C)c1nc(N)nc(CSc2ncc(Cl)cc2Cl)n1	8.91µM*	-3.2%	-9.1%	?	7.1%
CCC(C(=O)OCc1cc(=O)n2nc(C)sc2n1)c1ccccc1 (stereo not given)	/	/	/	/	2.3%[46 µM]
COc1ccc(N2C(=O)CSC23C(=O)N(CC(=O)NCc2ccccc2)c2ccccc23)cc1 (stereo not given)	/	/	/	/	-3.7%[46 µM]
Cc1ccc(OCC(=O)N2CCN(c3ccc([N+](=O)[O-])c(N4CCOCC4)c3)CC2)cc1	-7.2%	0.6%	-15.2%	14.3	-0.6%
CCOC(=O)c1sc(=S)n(-c2cc(OC)ccc2OC)c1N	3.55µM*	-0.4%	3.16µM*	23.4	-10.1%
Cc1cc(C)c(C)c(S(=O)(=O)N2CCN(C(=O)c3cc(=O)[nH]c4ccccc34)CC2)c1C	-6.5%	-0.4%	14.1µM*	2.4	?
CCc1cccc(NC(=O)c2ccc(CN3C(=O)C(C)=C(c4ccc(OC)cc4)S3(=O)=O)cc2)c1	/	/	/	/	-7.0%[46 µM]
C=CCn1c(SCC(=O)NCC)nnc1-c1cc2c(s1)CCC(CC)C2 (stereo not given)	-11.5%	8.3%	?	?	?
CCOc1ccc(N(CC(=O)Nc2ccc(OC)cc2)S(=O)(=O)c2ccc(Cl)cc2)cc1	/	/	/	/	0.5%[46 µM]

Assay outcomes (PubChem)
